Test results published in paper PMC4336329 (PLoS ONE, 2015).
The campaign covered roughly 310,000 compounds. About 14,000 (4.5%) showed an effect of 50% or more. The effect is printed as a negative number. The entries come from a sample that favours strong results as a whole.

molecular target: human ether-à-go-go-related gene (hERG) potassium channel (human, UniProt Q12809); assay: primary screen, population patch clamp on CHO cells stably expressing hERG; higher = less effect of the substance
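Note: peak tail current of the secondary pulse compared with the same well before compound.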

Chain of human ether-à-go-go-related gene (hERG) potassium channel (Q12809 whole entry, looked up): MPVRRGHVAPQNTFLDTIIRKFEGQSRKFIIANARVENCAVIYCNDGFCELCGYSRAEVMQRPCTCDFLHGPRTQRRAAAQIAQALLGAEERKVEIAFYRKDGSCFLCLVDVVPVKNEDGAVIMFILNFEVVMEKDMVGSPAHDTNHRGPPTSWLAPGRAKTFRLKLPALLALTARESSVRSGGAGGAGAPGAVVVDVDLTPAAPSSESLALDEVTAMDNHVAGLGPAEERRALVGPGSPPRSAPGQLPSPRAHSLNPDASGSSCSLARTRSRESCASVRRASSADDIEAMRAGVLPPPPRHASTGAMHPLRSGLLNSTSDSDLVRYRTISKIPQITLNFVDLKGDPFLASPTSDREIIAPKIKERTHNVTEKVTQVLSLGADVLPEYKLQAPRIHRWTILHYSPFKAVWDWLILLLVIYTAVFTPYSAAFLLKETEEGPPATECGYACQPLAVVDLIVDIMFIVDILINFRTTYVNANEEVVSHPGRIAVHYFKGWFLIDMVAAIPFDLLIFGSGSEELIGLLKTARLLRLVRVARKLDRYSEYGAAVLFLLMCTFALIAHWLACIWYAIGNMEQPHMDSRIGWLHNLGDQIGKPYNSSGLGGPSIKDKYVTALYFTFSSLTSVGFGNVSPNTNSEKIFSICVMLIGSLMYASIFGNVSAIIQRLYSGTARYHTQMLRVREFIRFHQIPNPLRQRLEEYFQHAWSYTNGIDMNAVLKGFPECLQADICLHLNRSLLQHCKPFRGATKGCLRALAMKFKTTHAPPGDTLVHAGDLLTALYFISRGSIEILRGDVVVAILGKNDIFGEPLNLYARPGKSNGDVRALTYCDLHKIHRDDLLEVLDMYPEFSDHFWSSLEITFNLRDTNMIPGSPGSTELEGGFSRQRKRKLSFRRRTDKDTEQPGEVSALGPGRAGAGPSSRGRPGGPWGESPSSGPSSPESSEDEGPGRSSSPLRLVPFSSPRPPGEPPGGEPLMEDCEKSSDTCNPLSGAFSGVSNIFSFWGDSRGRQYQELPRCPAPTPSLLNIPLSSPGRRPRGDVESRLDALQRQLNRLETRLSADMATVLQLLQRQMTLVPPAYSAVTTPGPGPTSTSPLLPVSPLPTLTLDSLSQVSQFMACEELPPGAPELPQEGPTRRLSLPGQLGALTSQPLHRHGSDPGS

SMILES	hERG current change (%, negative = inhibition) at 10uM [%]
Cc1ccc(CNC(=O)CCSCCC(=O)NCc2ccc(C)cc2)cc1	7.08
CC(C)Cc1nc(S(=O)(=O)c2ccc(Cl)cc2)c(N2CCOCC2)o1	-6.14
CCc1cccc(CC)c1NC(=O)/C(C#N)=C/c1ccccc1C(F)(F)F	21.4
O=C(COc1cccc(C(F)(F)F)c1)Nc1cccnc1	4.03
Cc1[nH]oc(=O)c1N=Nc1ccc2[nH]c(=O)[nH]c2c1	7.93
CCOC(=O)Cc1csc(NC(=O)Cc2cccs2)n1	6.28
CN(C)c1cccc(C(=O)Nc2ccc(N3CCOCC3)cc2)c1	2.06
O=C(NCCN1CCOCC1)c1sc2ccccc2c1Cl	-6.21
O=C(C1CC1)N1CCN(Cc2ccccc2)CC1	-32.1
CCc1cc2c(NCCC(=O)O)ncnc2s1	4.76
O=c1[nH]c(=S)n(CCC2=CCCCC2)c(O)c1/C=N/N1CCOCC1	-41.8
CC(C)Oc1ccc(CN2CCC(n3nccc3NC(=O)C3CC3)CC2)cc1	-79.4
CC(C)(C)c1ccc(C(=O)C2CCCN(C3CCC3)C2)cc1 (stereo not shown)	-18.4
Cc1ccc(S(=O)(=O)N2CCN(CC(=O)N/N=C\c3cccnc3)CC2)cc1	0.297
CCOC(=O)c1ccccc1NC(=O)COC(=O)c1ccccc1C(=O)N(C)c1ccccc1	-23.5
O=C(CSc1ccc([N+](=O)[O-])cc1)Nc1cccc(S(=O)(=O)Nc2ccccc2F)c1	-74.4
S=C(Nc1ccc2nc(-c3ccccn3)c(-c3ccccn3)nc2c1)N1CCOCC1	-69.6
COc1cc2[nH]c3c(N4CCN(c5ccccn5)CC4)ncnc3c2cc1OC	13.1
COc1ccccc1N(C)S(=O)(=O)c1ccc(C(=O)NCc2ccc3c(c2)OCO3)cc1	4.2
CCOc1ccc(NC(=O)CN(C)CC(=O)Nc2cccc(Cl)c2C)cc1OCC	-10.4
COc1ccc(NC(=O)N2CCCC2)cc1OC	-10.2
COCCNC(=O)c1cccc(OC2CCN(Cc3ccc(C(=O)OC)cc3)CC2)c1	-40.5

SMILES	hERG current change (%, negative = inhibition) at 10uM [%]
Cl.c1ccc(C(OCCN2CCNCC2)c2ccccc2)cc1	-11.9
O=C(Cc1ccccc1)NNC(=O)c1ccccc1C(=O)O	-5.66
COCCN(CC(=O)Nc1cccc(C)c1C)C(=O)c1cc(-c2cccs2)nn1-c1ccccc1	1.14
O=C1OCCC1Sc1nc2ccccc2c(=O)n1-c1ccc(F)cc1 (stereo not shown)	8.7
CCc1ccc(C2=NN(CCC(=O)N3CCC4(CC3)OCCO4)C(=O)CC2)cc1	-10.3
CCc1nn(CC(=O)NCCCN2CCc3ccccc3C2)c(=O)c2cc3sccc3n12	-70.2
CCN1CCN(Cc2cc(Br)cc(OC)c2O)CC1	-20.4
Cc1cc(-c2ccccc2)oc(=O)c1NC(=O)c1ccccc1	3.11
COc1ccc(S(=O)(=O)N2Cc3ccccc3CC2C(=O)N2CCOCC2)cc1 (stereo not shown)	-59.2
Cc1ccc(-c2noc(CN(C(=O)CCCN3C(=O)c4ccccc4C3=O)C(C)C)n2)cc1	-39.7
O=C(NNC(=O)c1cccc(S(=O)(=O)N2CCN(c3ccccc3)CC2)c1)c1ccc(Cl)cc1	-59.5
Cc1c(C(=O)Nc2nnc(C(F)(F)F)s2)oc2ccccc12	13.1
COc1cc(CNC2CCCCCCC2)c(Br)cc1OCCO.Cl	7
Cc1onc(-c2ccccc2)c1C(=O)OCc1nnc(-c2ccc([N+](=O)[O-])cc2)o1	-71.5
CC1=CC(=O)C(C(C)C)=C/C1=N/OC(=O)c1cccc([N+](=O)[O-])c1	7.36
O=C(NCCN1CCN(C(=O)c2cccc(Br)c2)CC1)C(=O)Nc1ccc(Br)cc1	-42.1
COc1cc(CCN2C(=O)c3cccc4cccc(c34)C2=O)c(S(=O)(=O)NCCO)cc1OC	-23.8
CCc1noc(C)c1C(=O)Nc1nc(-c2ccccc2)cs1	-32.6
Cc1ccc(C(=O)NCc2ccc(Cl)cc2)cc1S(=O)(=O)N1CCCCC1	-0.995
CS(=O)(=O)Nc1ccc(C(=O)NCCSCc2c(F)cccc2Cl)cc1	-57.7
CN1/C(=C/c2cccc[n+]2CCO)Sc2ccccc21.[I-]	12.4
Cc1ccc(S(=O)(=O)N2CCCCC2)cc1C(=O)NCCCN1CCOCC1	16.7

SMILES	hERG current change (%, negative = inhibition) at 10uM [%]
COc1ccc(NC(=O)CC2SC(=N)N(c3ccccc3)C2=O)c(OC)c1 (stereo not shown)	29.4
CC(OC(=O)C1=COCCO1)C(=O)NC1CCCCC1C (stereo not shown)	12.7
C/C(N)=C(/C#N)C(=O)CSc1cc(C)c2cc(C)cc(C)c2n1	2.54
Br.COc1cccc(C(=O)Cn2c(=N)n(C)c3ccccc32)c1	-27.2
COC1(OC)N=C(N)C2(C#N)C(c3ccc(F)cc3)C12C#N (stereo not shown)	5
CC(C)Cc1ccc(CN2CCC(n3nccc3NC(=O)C3CCCC3)CC2)cc1	-72.4
CC(C)(CN1CCN(Cc2ccccc2)CC1)NS(=O)(=O)c1ccc(Cl)cc1	-74.7
CC1CC(C)CN(CC(O)COCCOc2ccc(Br)cc2)C1.Cl (stereo not shown)	-71.6
CCc1ccc2nc(N3CCN(C)CC3)c(C#N)cc2c1	-54.3
Fc1ccc(SCCc2ccncc2)cc1	-29.9
O=C(NC1CCCCC1)c1ccccc1NC(=O)C1CC(=O)N(c2ccccc2)C1 (stereo not shown)	-76.8
COc1ccc(/C=N/NC(=O)c2ccncc2)cc1Cn1nc([N+](=O)[O-])c(Br)c1C	-49.4
Cn1c(=O)oc2cc(S(=O)(=O)CCC(=O)NCCc3ccccc3)ccc21	7.46
O=C(CCC(=O)c1ccc[nH]1)c1ccc(Cl)cc1	-5.4
CCC(=O)c1ccc(OCC(O)CNCc2ccc(F)cc2)cc1 (stereo not shown)	-52.2
CC(C)C(OC(=O)c1nsc(Cl)c1Cl)C(=O)NC1CCCCC1 (stereo not shown)	-17.7
CCc1nn(CC(=O)NCCCN(Cc2ccccc2)C(C)C)c(=O)c2cc3sccc3n12	-43.8
COC(=O)Cn1c(=NC(=O)CCS(=O)(=O)c2ccccc2)sc2c(OC)ccc(OC)c21	6.2
COC(=O)c1ccc(OCC(O)CNC2CCCC2)cc1.Cl (stereo not shown)	13.3
NS(=O)(=O)c1ccc(CCNC(=O)c2ccc(OCC3CCCO3)cc2)cc1 (stereo not shown)	19.9
COc1cc(OC)cc(C(=O)N[C@H](C(=O)NCc2ccccc2)C(C)C)c1	7.08
CNC(=O)c1c(NC(=O)CCS(=O)(=O)c2ccccc2)sc(C)c1C	0.0126

SMILES	hERG current change (%, negative = inhibition) at 10uM [%]
O=C(Nc1ccc(S(=O)(=O)N2CCCC2)cc1)c1ccc2c(=O)n3c(nc2c1)CCCCC3	9.23
Cc1cc(C)c(NC(=O)COC(=O)CCn2c(C)csc2=O)c(C)c1	-10.6
COc1ccc(OC)c(-c2csc(NC(=O)C3c4ccccc4Oc4ccccc43)n2)c1	-5.7
CCOC(=O)Cc1csc(NC(=S)NC(=O)c2ccc(F)cc2)n1	11.9
Cc1cccc(CSc2ccc(S(=O)(=O)N3CCCC3)cn2)c1	5.24
CNCCCc1[nH]nc(N)c1C#N	4.22
CCCCCCCCCC[N+](C)(C)CC/C=C1/c2ccccc2Sc2ccc(Cl)cc21.[Br-]	-76.6
O=C(Nc1ccccc1F)C1CCCN(S(=O)(=O)c2ccccc2)C1 (stereo not shown)	-10.3
COc1ccc(-n2c(C)nc3sc4c(c3c2=O)CCCC4)cc1	-20.3
CC(Oc1ccc(Br)cc1)C(=O)O/N=C(\N)c1ccncc1 (stereo not shown)	5.16
Cc1cc(C)n(C(C)CC(=O)Nc2ccc3c(c2)OCO3)n1 (stereo not shown)	10.2
O=C(NCc1ccccn1)c1ccc(NS(=O)(=O)c2cccc(Cl)c2)cc1	7.73
CN1C(=O)CN=C(c2ccc(Cl)cc2)c2cc(Cl)ccc21	-33.8
COc1ccc(OCCCCN2CCC(C)CC2)cc1.O=C(O)C(=O)O	-29
CC1(C)CC(=O)C(C=NCC2CCN(C(=S)Nc3ccccc3)CC2)=C(O)C1	-3.98
O=C(CN1CCN(S(=O)(=O)c2ccccc2)CC1)Nc1ccc([N+](=O)[O-])cc1	-73.4
CCc1ccc(N2CC(C(=O)OCC(=O)c3c(N)n(CC(C)C)c(=O)n(C)c3=O)CC2=O)cc1 (stereo not shown)	-7.72
O=C(c1ccccc1-n1cccc1)N1N=C(C(F)F)CC1(O)C(F)F (stereo not shown)	-63.2
CCN(CC)CCn1c(SCC(=O)NCCC2=CCCCC2)nc2c(sc3ccccc32)c1=O	35.5
COC(=O)c1ccccc1C(=O)N1CCOCCN(C(=O)c2ccccc2C(=O)OC)CCOCC1	0.0748
COc1ccccc1C(=O)O/N=C(\c1ccccc1)c1ccncc1	-14.4
Cc1ccsc1C(=O)C1CCCN(Cc2cccn2-c2ccc(Cl)cn2)C1 (stereo not shown)	-77.6
